Data on three compounds can be found in PubChem BioAssay (EPA / NIEHS).

Read-out in test [1]: Eotaxin 3, CCL26 (gene 10344)
In words: BSK_BF4T_Eotaxin3: BioMAP Diversity Plus: BF4T Assay for Eotaxin 3 Biomarker Activity (AID 2284258). The settings on record: primary human bronchial epithelial cells with fibroblasts. In outline: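 ELISA measurement of Eotaxin-3 after 24 h chemical exposure in a bronchial epithelial/dermal fibroblast co-culture, with DMSO as baseline. Parallel SRB staining (0.1% SRB after 10% TCA fixation, 560 nm) flagged overt cytotoxicity.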

Read-out in test [2]: Monocyte Chemoattractant Protein-1 (MCP1), CCL2 (gene 6347)
Put plainly: BSK_BF4T_MCP1: BioMAP Diversity Plus: BF4T Assay for Monocyte Chemoattractant Protein-1 (MCP1) Biomarker Activity (AID 2284259). As to conditions: primary human bronchial epithelial cells with fibroblasts. In outline:
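MCP-1 ELISA readout taken 24 h after dosing in the BF4T system (bronchial epithelial cells plus dermal fibroblasts). Parallel SRB total-protein staining flagged cytotoxicity; DMSO served as baseline, positive fitting direction.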

Read-out in test [3]: Intercellular Adhesion Molecule 1 (ICAM1), ICAM1 (gene 3383)
In words: BSK_BF4T_ICAM1: BioMAP Diversity Plus: BF4T Assay for Intercellular Adhesion Molecule 1 (ICAM1) Biomarker Activity (AID 2284260). The settings on record: primary human bronchial epithelial cells with fibroblasts. The procedure, abridged: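 ICAM-1 levels measured by ELISA after 24 h chemical treatment of bronchial epithelial cell/dermal fibroblast co-cultures, read against DMSO baseline. Overt cytotoxicity checked in parallel cultures by sulforhodamine B staining.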

Read-out in test [4]: Interleukin-8 (IL8), CXCL8 (gene 3576)
In words: BSK_MyoF_IL8: BioMAP Diversity Plus: MyoF Assay for Interleukin-8 (IL8) Biomarker Activity (AID 2284261). The settings on record: primary human lung fibroblasts. The procedure, abridged: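 Lung fibroblasts (human primary) → chemical exposure → 24 h → IL-8 measured by ELISA. Signal increase scored versus DMSO control.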

Read-out in the next test: CD90, THY1 (gene 7070)
Put plainly: BSK_BF4T_CD90: BioMAP Diversity Plus: BF4T Assay for CD90 Biomarker Activity (AID 2284262). As to conditions: primary human bronchial epithelial cells with fibroblasts. In outline: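 CD90 levels by ELISA after 24 h treatment of human bronchial epithelial cell/dermal fibroblast cultures, analysed versus DMSO. Overt cytotoxicity checked in parallel cultures by sulforhodamine B staining.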

Read-out in test [5]: Interleukin-8 (IL8), CXCL8 (gene 3576)
In words: BSK_BF4T_IL8: BioMAP Diversity Plus: BF4T Assay for Interleukin-8 (IL8) Biomarker Activity (AID 2284263). The settings on record: primary human bronchial epithelial cells with fibroblasts. The procedure, abridged:
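Human bronchial epithelial cells with dermal fibroblasts co-culture; IL-8 measured by ELISA 24 hours after dosing, fitted vs DMSO. Cytotoxicity tracked in parallel cultures by SRB total-protein staining.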

Read-out in test [6]: Interleukin-1 alpha (IL1a), IL1A (gene 3552)
In words: BSK_BF4T_IL1a: BioMAP Diversity Plus: BF4T Assay for Interleukin-1 alpha (IL1a) Biomarker Activity (AID 2284264). As to conditions: primary human bronchial epithelial cells with fibroblasts. In outline:
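ELISA read-out of IL-1α from bronchial epithelial cell/dermal fibroblast co-cultures 24 h after compound addition. Increases scored against DMSO negative control. Cytotoxicity monitored by sulforhodamine B staining of parallel cultures.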

Read-out in a further test: Decorin, DCN (gene 1634)
Put plainly: BSK_MyoF_Decorin: BioMAP Diversity Plus: MyoF Assay for Decorin Biomarker Activity (AID 2284265). As to conditions: primary human lung fibroblasts. In outline:
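ELISA readout of decorin, 24 h post-dosing; primary human lung fibroblast (MyoF) culture; gain-of-signal fit vs DMSO baseline.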

Read-out in a further test: KRT18 (gene 3875)
In words: BSK_BF4T_Keratin818: BioMAP Diversity Plus: BF4T Assay for Keratin 818 Biomarker Activity (AID 2284266). The settings on record: primary human bronchial epithelial cells with fibroblasts. The procedure, abridged: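 Keratin 8/18 levels quantified by ELISA after 24 h chemical treatment of bronchial epithelial cell/dermal fibroblast co-cultures, fitted in positive direction relative to DMSO. Parallel SRB staining tracks overt cytotoxicity.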

The nature of test [7]: BSK_MyoF_SRB: Viability Assessment in the BioMAP Diversity Plus: MyoF Assay (AID 2284267).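 Note: total protein by SRB absorbance in parallel cultures as cytotoxicity measure.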 As to conditions: primary human lung fibroblasts. In outline: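 Confluent human lung fibroblasts were exposed to test chemicals for 24 h. Parallel wells were then fixed in 10% TCA, stained with 0.1% sulforhodamine B and measured at 560 nm. DMSO served as baseline for curve fitting.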

Read-out in test [8]: Matrix Metallopeptidase 1 (MMP1), MMP1 (gene 4312)
Put plainly: BSK_MyoF_MMP1: BioMAP Diversity Plus: MyoF Assay for Matrix Metallopeptidase 1 (MMP1) Biomarker Activity (AID 2284268). The settings on record: primary human lung fibroblasts. In outline:
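Cells: human lung fibroblasts. Exposure: 24 h chemical dosing. Detection: ELISA for MMP1. Analysis: upward fitting against DMSO negative control.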

Read-out in test [9]: TIMP metallopeptidase inhibitor 1 (TIMP1), TIMP1 (gene 7076)
In words: BSK_MyoF_TIMP1: BioMAP Diversity Plus: MyoF Assay for TIMP metallopeptidase inhibitor 1 (TIMP1) Biomarker Activity (AID 2284269). The settings on record: primary human lung fibroblasts. In outline: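 ELISA read-out of TIMP-1 from primary human lung fibroblast cultures 24 h after compound dosing; gain of signal relative to DMSO vehicle baseline defines activity.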

Read-out in test [10]: Matrix Metallopeptidase 1 (MMP1), MMP1 (gene 4312)
In words: BSK_BF4T_MMP1: BioMAP Diversity Plus: BF4T Assay for Matrix Metallopeptidase 1 (MMP1) Biomarker Activity (AID 2284270). As to conditions: primary human bronchial epithelial cells with fibroblasts. The procedure, abridged:
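MMP-1 quantified by ELISA in primary human bronchial epithelial/dermal fibroblast co-cultures, 24 hours post-dosing, with DMSO as baseline; parallel sulforhodamine B staining (560 nm) tracks overt cytotoxicity.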

Read-out in test [11]: Matrix Metallopeptidase 3 (MMP3), MMP3 (gene 4314)
In words: BSK_BF4T_MMP3: BioMAP Diversity Plus: BF4T Assay for Matrix Metallopeptidase 3 (MMP3) Biomarker Activity (AID 2284271). The settings on record: primary human bronchial epithelial cells with fibroblasts. In outline:
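MMP-3 level read by ELISA after 24 h chemical exposure of bronchial epithelial cell/dermal fibroblast co-cultures, fitted upward relative to DMSO. Parallel cultures stained with 0.1% SRB after TCA fixation gauge overt cytotoxicity.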

Read-out in test [12]: Tissue plasminogen activator (tPA), PLAT (gene 5327)
Put plainly: BSK_BF4T_tPA: BioMAP Diversity Plus: BF4T Assay for Tissue plasminogen activator (tPA) Biomarker Activity (AID 2284272). The settings on record: primary human bronchial epithelial cells with fibroblasts. In outline:
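tPA level quantified by ELISA at 24 h post-treatment in bronchial epithelial/dermal fibroblast co-cultures, gain of signal scored against DMSO baseline. Parallel cultures stained with 0.1% SRB (560 nm) to flag overt cytotoxicity.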

Read-out in test [13]: Plasminogen Activator Inhibitor-1 (PAI1), SERPINE1 (gene 5054)
In words: BSK_BF4T_PAI1: BioMAP Diversity Plus: BF4T Assay for Plasminogen Activator Inhibitor-1 (PAI1) Biomarker Activity (AID 2284273). As to conditions: primary human bronchial epithelial cells with fibroblasts. The procedure, abridged: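 PAI-1 levels quantified by ELISA 24 h post-dosing in bronchial epithelial cell plus dermal fibroblast cultures. Signal gain referenced to DMSO baseline. Sulforhodamine B total-protein staining of parallel wells checked cytotoxicity.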

Test [14] is described as follows: BSK_BF4T_SRB: Viability Assessment in the BioMAP Diversity Plus: BF4T Assay (AID 2284274). As to conditions: primary human bronchial epithelial cells with fibroblasts. The procedure, abridged:
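Cytotoxicity measured as total protein: cells fixed with 10% TCA, stained with 0.1% SRB, read at 560 nm. Bronchial epithelial/dermal fibroblast co-culture, 24 h after dosing, with positive-direction fitting relative to DMSO.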

Read-out in test [15]: urokinase Plasminogen Activator (uPA), PLAU (gene 5328)
In words: BSK_BF4T_uPA: BioMAP Diversity Plus: BF4T Assay for urokinase Plasminogen Activator (uPA) Biomarker Activity (AID 2284275). As to conditions: primary human bronchial epithelial cells with fibroblasts. In outline: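 uPA levels measured by ELISA at 24 hours in BF4T cultures (bronchial epithelial cells plus dermal fibroblasts) and compared with DMSO; cytotoxicity tracked in parallel cultures by sulforhodamine B staining.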

Read-out in test [16]: Matrix Metallopeptidase 9 (MMP9), MMP9 (gene 4318)
In words: BSK_BF4T_MMP9: BioMAP Diversity Plus: BF4T Assay for Matrix Metallopeptidase 9 (MMP9) Biomarker Activity (AID 2284276). As to conditions: primary human bronchial epithelial cells with fibroblasts. The procedure, abridged: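 MMP-9 levels were measured by ELISA after 24 h exposure of bronchial epithelial cell/dermal fibroblast co-cultures, with DMSO as baseline. Parallel cultures were stained with 0.1% SRB after TCA fixation, read at 560 nm, to flag overt cytotoxicity.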

Read-out in test [17]: Interleukin-8 (IL8), CXCL8 (gene 3576)
In words: BSK_IMphg_IL8: BioMAP Diversity Plus: IMphg Assay for Interleukin-8 (IL8) Biomarker Activity (AID 2284277). As to conditions: primary human endothelial cells with macrophages. The procedure, abridged: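 IL-8 levels were measured by ELISA 24 h after dosing in primary human venular endothelial cell–macrophage cultures, referenced to DMSO; parallel SRB staining monitored overt cytotoxicity.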

Where “and” joins values, the source holds several entries; their conditions need not be identical. Identical values can stand only once. Where a structure was tested more than once in an assay, its records may differ in their call. Calls of active or inactive are those of the source. Rule for the calls: active = hit-call score of the fitted dose curve at least 0.9, where 1 is the maximum; inactive = score below 0.9.

With `C=C(C)C(=O)OCCC(F)(F)C(F)(F)C(F)(F)C(F)(F)C(F)(F)C(F)(F)F`, the outcome in test [1] is “inactive”; in [2], “inactive”; in [3], “inactive”; in [4], “inactive”; with CD90, THY1 (gene 7070), “inactive”; in test [5], “inactive”. The outcome in test [6] is “inactive”; with Decorin, DCN (gene 1634), “inactive”; in the test with KRT18 (gene 3875), “inactive”; in test [7], “inactive”; in [8], “inactive”; in test [9], “inactive”. Moreover, the result in test [10], in test [11], in test [12], in test [13], in [14] and in test [15] was inactive. Besides, the result in test [16] and in test [17] was inactive.
As for `C[C@@H]1C[C@H]2[C@@H]3CCC4=CC(=O)C=C[C@]4(C)[C@@]3(F)[C@@H](O)C[C@]2(C)[C@@]1(O)C(=O)COP(=O)(O)O`, the AC50 in test [1] was 951 nM (active); in test [9], 562 nM (active); in test [17] it was 309 nM (active) and 884 nM (active). In addition, the outcome in test [1] was “inactive”; in test [2] it was “inactive”; in [3] it was “inactive”; in test [4] it was “inactive”; with CD90, THY1 (gene 7070), “inactive”; in test [5] it was “inactive”. The outcome is “inactive” in [6]; “inactive” in the test with Decorin, DCN (gene 1634); “inactive” with KRT18 (gene 3875); “inactive” in test [7]; “inactive” in test [8]; “inactive” in [9]. The outcome in test [10], in test [11], in test [12], in test [13], in test [14] and in [15] was inactive. The result in test [16] was inactive.
Regarding `OCCC(F)(F)C(F)(F)C(F)(F)C(F)(F)C(F)(F)C(F)(F)C(F)(F)C(F)(F)F`, the half-maximal activity concentration (AC50) was 13.5 µM (active) and 9.61 µM (active) in test [1]; 21.2 µM (active) and 30 µM (active) in test [2]; 30 µM (active) in test [3]; 14.9 µM (active) in test [4]; 21.5 µM (active) in [6]; 15.1 µM (active) and 14.5 µM (active) in the test with Decorin, DCN (gene 1634). Also, the half-maximal activity concentration (AC50) is 38.6 µM (active) with KRT18 (gene 3875); 15.1 µM (active) and 14.7 µM (active) in [7]; 13.1 µM (active) and 9.78 µM (active) in test [9]; 8.17 µM (active) and 7.72 µM (active) in [12]; 23.8 µM (active) and 18.6 µM (active) in test [13]; 27.2 µM (active) and 34.7 µM (active) in [14]. Further, the AC50 in test [15] was 30 µM (active) and 17.7 µM (active); in test [16], 28 µM (active) and 16.3 µM (active); in test [17], 30 µM (active) and 44.7 µM (active). The outcome in test [4] is “inactive”; with CD90, THY1 (gene 7070) it was “inactive”; in test [5] it was “inactive”; in test [6], “inactive”; with KRT18 (gene 3875), “inactive”; in test [8], “inactive”. Further, the result in test [10] and in test [11] was inactive.
